The values that follow come from the supplement of paper PMC12636033.

± gives the standard deviation of the averaged measurements. The full ranking holds about 33,000 sequences; the median of “E-score (rank enrichment, -0.5 to 0.5)” is about -0.0028, and the highest 2% start at about 0.23. The full list was thinned out, with the highest values kept by preference.

The subject of the test is 2Sb-muMax20 (muMax20 with two 1,3-bis(methyl)benzene Cys staples, A13C/A17C and Q88C/A92C, C-terminal Lys). The test is described as follows: PBM 8-mer E-score (E-score (rank enrichment, -0.5 to 0.5)); higher = stronger preferential binding. How it is done: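 Protein binding microarray (universal PBM chip covering all 10-mers in fixed probe flanks) with chemically synthesized human Max(13-93) bHLH-LZ analogs (not full-length Max) bearing noncanonical residues (hArg, Tha, Aib, Nle at 65) and aromatic Cys staples. Read-out per 8-mer (and its reverse complement): E-score (rank-based enrichment, -0.5 to 0.5) and Z-score of median probe intensity.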
Regarding CGGAATGC, the “PBM 8-mer E-score” value worked out at -0.00566 ± 0.015.
For CTAATTGA, the “PBM 8-mer E-score” value is 0.053 ± 0.057.
For the sequence ATGTAATA, the “PBM 8-mer E-score” value came to 0.236 ± 0.065.
In the case of CATTCATC, the “PBM 8-mer E-score” value came out at 0.0987 ± 0.029.
For ATAAAAGC, the “PBM 8-mer E-score” value worked out at 0.113 ± 0.0099.
Take CACACCTG: the “PBM 8-mer E-score” value is -0.176 ± 0.087.
Consider CCTTATAC, for which the “PBM 8-mer E-score” value is 0.175 ± 0.015.
Then ATCTCCAA, with 0.107 ± 0.026; and CTCTACTA, with 0.168 ± 0.024; and GACATATA, with 0.0756 ± 0.061.
Regarding AATTGGCT, the “PBM 8-mer E-score” value is 0.131 ± 0.011.
On to AATAGTTA, for which the “PBM 8-mer E-score” value stood at 0.166 ± 0.0059.
As for ACACGGGT, the “PBM 8-mer E-score” value is -0.046 ± 0.012.
On to GACGTGGA, for which the “PBM 8-mer E-score” value was found to be 0.0221 ± 0.026.
On to AACATAAG, for which the “PBM 8-mer E-score” value was determined as 0.118 ± 0.021.
Turning to GTAGACAC, the “PBM 8-mer E-score” value stood at 0.0487 ± 0.053.
In the case of AACCGATC, the “PBM 8-mer E-score” value worked out at -0.0993 ± 0.0093.
Consider GAAAGACC, for which the “PBM 8-mer E-score” value was -0.0392 ± 0.039.
Consider CTTAATAC, for which the “PBM 8-mer E-score” value turned out to be 0.244 ± 0.042.
For the sequence ACGCGAAG, the “PBM 8-mer E-score” value was -0.0725 ± 0.09.
For the sequence ACCCGCCT, the “PBM 8-mer E-score” value is 0.0215 ± 0.042.
On to AATGAACA, for which the “PBM 8-mer E-score” value was 0.129 ± 0.016.
Then AGATCCCA, with -0.0112 ± 0.031; and GAGCCCAA, with 0.238 ± 0.016; and ATGTGATA, with 0.137 ± 0.099.
Turning to CCAGTGGC, the “PBM 8-mer E-score” value was -0.0927 ± 0.044.
Consider GTCGATTA, for which the “PBM 8-mer E-score” value was -0.0254 ± 0.015.
For the sequence AAATTCCA, the “PBM 8-mer E-score” value was determined as 0.243 ± 0.0059.
On to CCGTGATA, for which the “PBM 8-mer E-score” value is -0.132 ± 0.043.
Turning to CACACGTA, the “PBM 8-mer E-score” value stood at 0.127 ± 0.0021.
Regarding CCACCCAC, the “PBM 8-mer E-score” value stood at 0.239 ± 0.045.
Consider AGGAGGGA, for which the “PBM 8-mer E-score” value stood at -0.0776 ± 0.0034.
As for AATTAATT, the “PBM 8-mer E-score” value was 0.167 ± 0.077.
In the case of CATAATAG, the “PBM 8-mer E-score” value stood at 0.258 ± 0.0042.
As to AGTGGGAA, the “PBM 8-mer E-score” value is 0.105 ± 0.12.
On to GCCGGCCC, for which the “PBM 8-mer E-score” value is -0.162 ± 0.0086.
Take AATATTAT: the “PBM 8-mer E-score” value worked out at 0.259 ± 0.0099.
Then ATGTGTTG, with 0.197 ± 0.039; and CAACCGCG, with 0.0452 ± 0.028; and GCATTTTA, with 0.151 ± 0.0045.
Then AACAGCGA, with -0.213 ± 0.047; and CCCCAAAG, with -0.0426 ± 0.063.
Turning to CGACGCCC, the “PBM 8-mer E-score” value was 9e-05 ± 0.053.
With AATTGGGC, the “PBM 8-mer E-score” value worked out at 0.1581 ± 0.00092.
As for AACGCTCT, the “PBM 8-mer E-score” value is -0.0435 ± 0.014.
Regarding GAGTCAGA, the “PBM 8-mer E-score” value was found to be -0.0579 ± 0.039.
As to CGTACAAG, the “PBM 8-mer E-score” value was determined as -0.0151 ± 0.087.
For the sequence GAAATCCA, the “PBM 8-mer E-score” value is -0.0749 ± 0.093.
AAAGAATG: the “PBM 8-mer E-score” value was 0.0117 ± 0.014.
For ATTGGGGG the value was 0.0136 ± 0.03; for GCTAGGTA, -0.0432 ± 0.18.
In the case of CCCCGCCC, the “PBM 8-mer E-score” value was 0.355 ± 0.037.
For ATACAAGC, the “PBM 8-mer E-score” value came to 0.284 ± 0.043.
As to AGCTCAAG, the “PBM 8-mer E-score” value is -0.0222 ± 0.065.
Take CCCCGCCA: the “PBM 8-mer E-score” value worked out at 0.309 ± 0.031.
Then GACATACC, with -0.168 ± 0.044.
Take CAACCCAA: the “PBM 8-mer E-score” value turned out to be -0.0401 ± 0.029.
For the sequence GGGGGAAA, the “PBM 8-mer E-score” value is 0.0837 ± 0.028.
CATCGTTC: the “PBM 8-mer E-score” value was -0.12 ± 0.012.
Then ACTTGTTA, with 0.173 ± 0.0031.
Turning to CATTGGGA, the “PBM 8-mer E-score” value amounted to -0.021 ± 0.0046.
For CAGAGGCG the value was -0.0537 ± 0.004; for ATGGGGAA, 0.296 ± 0.074; for TGGTATAA, 0.239 ± 0.0046.
For the sequence AGTAAGTC, the “PBM 8-mer E-score” value was found to be 0.1006 ± 0.00054.
For GACCAGAC the value was -0.231 ± 0.026; for CAAACAAA, 0.0981 ± 0.0047; for GGGATCCC, -0.2 ± 0.043.
ATAGATAA: the “PBM 8-mer E-score” value came to 0.185 ± 0.09.
As for AGCGCAAC, the “PBM 8-mer E-score” value came to -0.0193 ± 0.035.
Then CCGGTGGA, with -0.167 ± 0.015; and CTATTAAA, with 0.125 ± 0.055.
For AATATATG, the “PBM 8-mer E-score” value was found to be 0.3 ± 0.004.
Take CTACGCGC: the “PBM 8-mer E-score” value worked out at -0.0145 ± 0.047.
On to TACCTATA, for which the “PBM 8-mer E-score” value turned out to be 0.116 ± 0.032.
Turning to CCTACGCG, the “PBM 8-mer E-score” value is 0.0631 ± 0.019.
GCACCCCA: the “PBM 8-mer E-score” value is 0.24 ± 0.031.
For GTTCGTAA the value was -0.00989 ± 0.0088.
For the sequence AAGTGGGC, the “PBM 8-mer E-score” value was 0.0223 ± 0.023.
In the case of CCCCAACA, the “PBM 8-mer E-score” value was found to be 0.256 ± 0.061.
In the case of ATGAAATG, the “PBM 8-mer E-score” value stood at 0.277 ± 0.066.
Consider GAATATTA, for which the “PBM 8-mer E-score” value was 0.238 ± 0.066.
On to ATAGGGTA, for which the “PBM 8-mer E-score” value was determined as 0.123 ± 0.025.
For CTATCAAG the value was 0.0675 ± 0.11; for CTATTTTA, 0.193 ± 0.048; for ATATCCCG, 0.0587 ± 0.04.
For ATCATGAA the value was 0.1293 ± 0.00082; for GAATGCTA, -0.216 ± 0.036; for CAGTAAGG, -0.0281 ± 0.052.
With GATACAAA, the “PBM 8-mer E-score” value was found to be 0.0261 ± 0.058.
Take ACCCATAA: the “PBM 8-mer E-score” value is 0.25 ± 0.023.
Consider GCACCCCC, for which the “PBM 8-mer E-score” value was -0.265 ± 0.028.
As for CACACGTG, the “PBM 8-mer E-score” value is 0.338 ± 0.022.
ATCTCTGC: the “PBM 8-mer E-score” value was 0.124 ± 0.041.
